The record followed here is PubChem BioAssay AID1645883 (National Center for Advancing Translational Sciences (NCATS), 2021).

Where “and” joins values, the source holds several entries; their conditions need not be identical. Equal entries are not always repeated. About 160 (1%) of roughly 16,000 compounds were called active. Another 8% or so got no clear call; they are omitted. The list comes from a sample in which actives are over-represented; it also holds similar structures and randomly drawn compounds. Values without a mark were called inactive. Calls follow the shape of the dose curve; as a rule, active = well fitted activation curve with a large enough effect; inconclusive = small, poorly fitted or top-dose-only effect; inactive = no such curve, though single readings can be large or run the other way.
% is scaled to controls: 0 for no effect and ±100 for the full control effect; potency is read from the fitted curve at half-maximal effect.

Rap guanine nucleotide exchange factor 3 (Homo sapiens), sequence (O95398 whole entry, looked up): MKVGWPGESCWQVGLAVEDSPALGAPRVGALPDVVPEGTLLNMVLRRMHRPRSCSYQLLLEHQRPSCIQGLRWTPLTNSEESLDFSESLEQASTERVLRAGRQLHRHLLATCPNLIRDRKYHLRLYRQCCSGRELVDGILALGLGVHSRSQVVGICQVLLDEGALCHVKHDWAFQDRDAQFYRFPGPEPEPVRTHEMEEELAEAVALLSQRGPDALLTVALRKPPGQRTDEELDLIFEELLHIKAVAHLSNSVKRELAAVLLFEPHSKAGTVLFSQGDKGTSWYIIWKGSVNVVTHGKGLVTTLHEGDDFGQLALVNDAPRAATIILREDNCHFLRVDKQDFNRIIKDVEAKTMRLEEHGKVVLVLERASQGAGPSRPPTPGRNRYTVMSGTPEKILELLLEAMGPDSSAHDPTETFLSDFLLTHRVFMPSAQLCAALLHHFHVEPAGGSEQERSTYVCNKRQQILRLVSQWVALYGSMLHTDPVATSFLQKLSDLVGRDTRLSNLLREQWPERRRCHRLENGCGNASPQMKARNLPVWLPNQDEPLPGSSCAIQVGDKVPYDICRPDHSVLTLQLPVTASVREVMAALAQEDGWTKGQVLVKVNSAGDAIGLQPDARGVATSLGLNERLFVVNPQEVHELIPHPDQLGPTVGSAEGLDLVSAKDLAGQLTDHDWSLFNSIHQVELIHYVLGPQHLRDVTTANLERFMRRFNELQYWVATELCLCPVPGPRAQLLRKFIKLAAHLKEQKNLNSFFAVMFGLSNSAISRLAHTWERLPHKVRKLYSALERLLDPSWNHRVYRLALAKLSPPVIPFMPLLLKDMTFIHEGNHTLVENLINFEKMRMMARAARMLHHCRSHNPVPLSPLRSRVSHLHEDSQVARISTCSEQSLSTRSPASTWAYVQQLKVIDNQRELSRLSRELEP

The target in this experiment is Rap guanine nucleotide exchange factor 3 (Homo sapiens) (UniProt O95398). The experiment in a line: Validation qHTS for agonist of cAMP-regulated guanine nucleotide exchange factor 3 (EPAC1). Also: nearly all actives have a fitted effect of over 70% in size. To be noted: EPAC1 Rap1b BODIPY-GDP exchange, fluorescence; max response: active compounds read high, percent of cAMP control response. The text has this:
Assay Provider (PI): Xiaodong Cheng Ph.D.
The University of Texas Medical Branch, […], TX
In multi-cellular eukaryotic organisms, the effects of cAMP are transduced by two ubiquitously-expressed intracellular cAMP receptors, the classic protein kinase A/cAMP-dependent protein kinase (PKA/cAPK) and the more recently discovered exchange protein directly activated by cAMP/cAMP-regulated guanine nucleotide exchange factor (EPAC/cAMP-GEF). Both PKA and EPAC are ubiquitously expressed in all tissues, and an increase in intracellular cAMP levels will lead to the activation of both PKA and EPAC. Therefore, careful dissections of the individual role and relative contribution of EPAC and PKA within the overall cAMP signaling in various model systems are critical for further elucidating the mechanism of cAMP signaling. To date no EPAC-specific antagonists and agonist, as well as isoform-specific agonists have been reported, and developing EPAC-specific pharmacological probes to determine the physiological functions that EPAC play in the overall cAMP-mediated signaling remains a major challenge within the research field. Furthermore, identified regulators of EPAC may lead to new mechanism-based therapeutic strategies specifically targeting the EPAC / cAMP-signaling components as EPAC has been implicated to play important roles in major human pathological conditions such as diabetes, heart disease, and cancer.
This qHTS will be used to screen the Molecular Libraries Small Molecule Repository (MLSMR) as a concentration-titration series using the NCGC unique quantitative screening (qHTS) platform to find activators for EPAC1. In addition, this assay will also be used as a counterscreen for the EPAC2 qHTS. This fluorescent based assay is developed and validated for EPAC1 that measures exchange using EPAC effector Rap1 complex with BODIPY-GDP, a GDP analog with a tethered fluorophores. Activators are identified by monitoring the change in fluorescence signal as the exchanged free BODIPY-GDP has a reduced fluorescence compared to Rap1-bound BODIPY-GDP. Increase in signal (activation) is the desired outcome for the EPAC1 agonist while no activity in this assay is desired for the EPAC2 agonist counterscreen.
[1] de Rooij, J., Zwartkruis, F. J., Verheijen, M. H., Cool, R. H., Nijman, S. M., Wittinghofer, A., and Bos, J.L. (1998) Nature 396, 474-477.
Briefly, three uL of reagents (100 nM EPAC1, 250 nM RAP1B-BODIPY-GDP, 50 uM GDP) were dispensed into a 1536-well Greiner black solid-bottom medium binding assay plate. Controls and test compounds (23 nL) were transferred to the plate via a Kalypsys pin tool equipped with a 1536-pin array. The plates were centrifuged at 1,000 rpm for 15 seconds followed by 5 minute incubation at room temperature. The assay plates were read at 5 minute intervals for 30 minutes in the ViewLux plate reader using 480nm excitation and 540nm emission filters. The results were normalized to the agonist positive control of 6.5 mM cAMP.
As for `O=c1c(-c2cccs2)nc2cnc(Oc3ccccc3)nc2n1-c1ccccc1`, the max response was 26.8%. Still for that read-out and setting: the figure for `C=O` is -10.7%; for `CC(=O)Nc1cc(C(=O)N2CCc3c(Cl)cccc3C2)cc2ncn(CCc3ccccn3)c12` it is 1.17%; for `Cc1cc(-c2ccnc(-n3ncc(C(=O)NC(C)(C)CO)c3C3CC3)n2)c(C)s1` it is 5.17%. `C=C1C(=C/C=C2\CCC[C@]3(C)[C@@H]([C@H](C)CCCC(C)(C)O)CC[C@@H]23)C[C@@H](O)C[C@@H]1O`: the max response is -16.6%.

Turning to `O=c1c(-c2cc(F)cc(F)c2)nc2cnc(Oc3ccccc3)nc2n1C[C@H]1CCCO1`, the max response was -26.8%. Consider `NC(=O)c1sc(-c2ccsc2)cc1N`, for which the max response is -9.78%. On the same count and under the same terms, the figure for `CCCc1nc2c(C)cc(-c3nc4ccccc4n3C)cc2n1Cc1ccc(-c2ccccc2C(=O)O)cc1` is -43.1%; for `N#CCCn1c(=O)c(-c2cc(F)cc(F)c2)nc2cnc(Oc3ccccc3)nc21` it is 3.54%; for `COCC(=O)N1CCC2(CCCN(c3ccccc3)C2)CC1` it is -14.6%. On the same count and under the same terms, the figure for `COc1cc(C)c(CN2CCc3nnc(C(C)NC(=O)c4cccnc4)n3CC2)cc1C` (centres undefined) is 12.1%; for `O=C(c1cnccn1)N1CCC2(CCN(Cc3cc(C(F)(F)F)cc(C(F)(F)F)c3)CC2)CC1` it is -66.3%; for `COc1ccc(C)cc1N1C(=O)[C@@H]2C[C@H]1CN2Cc1cccc(OC)c1O` it is -2.66%.

As to `CCC1CN(CCNC(=O)c2ccsc2)Cc2cc(OC)ccc2O1` (centres undefined), the max response is 4.39%.

Consider `CCN1CCN(C(=O)N[C@@H](C(=O)N[C@@H]2C(=O)N3[C@@H]2SC(C)(C)[C@H]3C(=O)O)c2ccccc2)C(=O)C1=O`, for which the max response is 15.9%. In the case of `COc1ccc(CNc2ncnc3ccc(-c4cccnc4)cc23)c(OC)c1`, the max response was -62.5%.

For `CN(C)c1ccc(/C=c2\[nH]c(=O)/c(=C/c3ccc(N(C)C)cc3)[nH]c2=O)cc1`, the max response was 8.62%. Still for that read-out and setting: the figure for `c1ccc2c(Nc3ccncc3)nc(-c3ccc4c(c3)OCO4)nc2c1` is 10.9%; for `CN(Cc1cccc2ncccc12)C(=O)c1cnn(-c2nccc(-c3ccccc3F)n2)c1C1CC1` it is -28.3%. As for `CN(C)c1ccc(/C=C/C=C/c2ccnc3ccccc23)cc1`, the Potency is 112 µM (active). In the case of `Cn1cc(-c2nc3cncnc3n(-c3ccccc3)c2=O)c2ccccc21`, the max response was -219%.

Consider `CC(=O)OCC(=O)[C@@]1(O)CCC2C3CCC4=CC(=O)CC[C@@]4(C)[C@]3(F)C(O)C[C@]21C` (some centres undefined), for which the max response was -5.21%. Turning to `O=C(Nc1cccc(F)c1)N1CC2(CCN(C(=O)c3cnccn3)CC2)C1`, the max response was 7.33%. As to `Cc1nc2cc(NC(=O)[C@@H]3C[C@@H](Sc4ccccn4)CN3Cc3ccccc3C)ccc2s1`, the max response was 16.2%. `Cc1csc(-c2coc3cc(O[C@@H]4O[C@H](CO)[C@@H](O)[C@@H](O)[C@H]4O)ccc3c2=O)n1`: the max response is -1.66%. `O=C(c1ccco1)N1CCC[C@@]2(CCN(Cc3nccs3)C2)C1`: the max response was -63.4%. With `Cc1cccc(CN2Cc3cccc4c3[C@H](C=CC4)CC2=S)c1`, the max response was 29.3%. On to `CN(Cc1ccco1)c1ncncc1-c1ccoc1`, for which the max response was 15.3%. Consider `O=C(O)CCCCCCCCc1cn(CN2C(=O)c3ccccc3C2=O)nn1`, for which the max response was 12.5%.

For `CN1CCC2(CC1)CCN(S(=O)(=O)c1ccccc1)CC2`, the max response was 2.56%. Regarding `CS(=O)(=O)N1CCC[C@@]2(CCN(c3ccncc3)C2)C1`, the max response is -34%. For `CCCCCCCCCCCC(=O)O[C@H](CC(=O)O)C[N+](C)(C)C`, the max response was -21.3%.

Regarding `O=S1(=O)CCO[C@H]2Cc3ccccc3[C@H]2N1Cc1ccccc1`, the max response was 7.53%. Same read-out and setting: the figure for `CC(=O)N1CCC2(CC1)CCN(c1ccncc1)CC2` is -44.5%; for `O=C(c1cnccn1)N1CCC2(CCCN(Cc3ccccc3)C2)CC1` it is -21.3%; for `O=C(c1ccc(F)cc1)C1CCN(CCCCc2ccccc2)CC1` it is -5.39%. For the compound `CC(C)NC(=O)N1CCC2(CC1)CCN(C(=O)c1cccn1C)CC2`, the max response was -49.6%. Still for that read-out and setting: the figure for `Cc1nc2cnc(Oc3cccc(Cl)c3)nc2n(C2CC2)c1=O` is -12.8%. Regarding `CC(C)C1=CC2=CC[C@@H]3[C@](C)(CO)CCC[C@]3(C)C2CC1` (some centres undefined), the max response is -8.55%. Same read-out and setting: the figure for `Nc1nc(/C(=C/CC(=O)O)C(=O)N[C@@H]2C(=O)N3C(C(=O)O)=CCS[C@H]23)cs1` is 13.2%; for `C#CCCCCCCCCCCCCCCCC(=O)O` it is -16.8% and -0.644%. On to `N#Cc1cc2[nH]c(=O)c(=O)[nH]c2cc1[N+](=O)[O-]`, for which the max response is 0.579%. For the compound `CS(=O)(=O)N1CCC2(CC1)CN(Cc1ccccc1)C2`, the max response is -14.5%. With `O=C(CN1Cc2ccccc2OC(c2ccccc2)C1)N1CCCCC1c1cccnc1` (centres undefined), the max response is 3.86%.
